Assays:
Experiment in all cases: protein-binding microarray (PBM); PBM: ~300 nM protein, 6 mM HEPES pH 7.8, 80 mM KCl, 0.5 mM EDTA, 0.5 mM EGTA, 6% glycerol, 35 ng/ul poly-dIdC, 1% milk, 1 h, room temperature; Ap Aiptasia and Nv Nematostella (sea anemones) / Co Capsaspora / Aq Amphimedon (sponge) / Dm Drosophila / Hu human; RHD is the Rel homology domain; high values mean tight binding
Details in all cases: dsDNA, one strand shown
[1] = target: T1, GST-Ap-NF-kB RHD (Exaiptasia pallida (Aiptasia), UniProt A0A913YAJ5 2-422)
T1 sequence: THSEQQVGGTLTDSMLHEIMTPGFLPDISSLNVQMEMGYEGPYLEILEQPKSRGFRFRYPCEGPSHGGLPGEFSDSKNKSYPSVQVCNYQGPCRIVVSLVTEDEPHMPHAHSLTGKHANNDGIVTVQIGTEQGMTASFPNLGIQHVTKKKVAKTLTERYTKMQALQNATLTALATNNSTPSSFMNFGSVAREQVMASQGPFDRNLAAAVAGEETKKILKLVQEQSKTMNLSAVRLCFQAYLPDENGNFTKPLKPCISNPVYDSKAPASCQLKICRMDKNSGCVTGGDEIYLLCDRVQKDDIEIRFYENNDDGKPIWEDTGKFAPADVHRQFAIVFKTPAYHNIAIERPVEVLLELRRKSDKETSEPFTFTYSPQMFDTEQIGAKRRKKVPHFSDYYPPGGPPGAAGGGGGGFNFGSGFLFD

[2] = target: T2, GST-Nv-NF-kB (Cys allele) (Nematostella vectensis, UniProt E5G601 2-411)
T2 sequence: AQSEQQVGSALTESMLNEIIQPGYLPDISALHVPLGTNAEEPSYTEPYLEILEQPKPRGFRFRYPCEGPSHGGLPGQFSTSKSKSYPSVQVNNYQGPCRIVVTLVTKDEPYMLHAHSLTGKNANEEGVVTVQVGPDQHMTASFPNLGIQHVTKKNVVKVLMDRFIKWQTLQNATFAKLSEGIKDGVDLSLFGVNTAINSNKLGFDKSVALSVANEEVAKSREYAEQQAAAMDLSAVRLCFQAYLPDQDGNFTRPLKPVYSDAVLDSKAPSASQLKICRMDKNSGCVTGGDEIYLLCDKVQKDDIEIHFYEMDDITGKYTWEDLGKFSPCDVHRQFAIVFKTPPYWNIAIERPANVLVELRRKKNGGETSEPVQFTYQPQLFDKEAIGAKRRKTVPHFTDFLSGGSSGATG

[3] = target: T3, GST-Co-NF-kB (Capsaspora owczarzaki, UniProt F1ARL5 200-546)
T3 sequence: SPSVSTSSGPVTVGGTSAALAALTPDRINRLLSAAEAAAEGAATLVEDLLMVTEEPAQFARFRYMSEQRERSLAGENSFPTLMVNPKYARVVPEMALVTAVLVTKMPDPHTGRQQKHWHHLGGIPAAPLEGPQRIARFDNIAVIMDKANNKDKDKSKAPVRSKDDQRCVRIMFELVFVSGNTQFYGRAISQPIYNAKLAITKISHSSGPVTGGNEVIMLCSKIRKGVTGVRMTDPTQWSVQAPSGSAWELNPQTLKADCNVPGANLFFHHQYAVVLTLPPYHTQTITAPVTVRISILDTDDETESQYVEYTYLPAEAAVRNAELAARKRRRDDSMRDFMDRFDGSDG

[4] = target: T4, GST-Dm-Relish (Drosophila melanogaster, UniProt Q94527 99-473)
T4 sequence: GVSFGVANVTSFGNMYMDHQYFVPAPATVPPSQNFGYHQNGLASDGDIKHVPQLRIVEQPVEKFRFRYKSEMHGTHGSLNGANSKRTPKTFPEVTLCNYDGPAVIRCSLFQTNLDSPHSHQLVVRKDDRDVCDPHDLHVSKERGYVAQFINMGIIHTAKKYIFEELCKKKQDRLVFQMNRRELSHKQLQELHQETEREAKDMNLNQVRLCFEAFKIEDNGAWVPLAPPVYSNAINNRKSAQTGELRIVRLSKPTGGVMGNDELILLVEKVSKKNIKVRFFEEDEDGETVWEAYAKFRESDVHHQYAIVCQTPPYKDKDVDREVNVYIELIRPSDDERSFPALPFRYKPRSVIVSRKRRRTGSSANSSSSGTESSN

[5] = target: T5, GST-Aq-NF-kB (Amphimedon queenslandica, UniProt A9Y5G7 2-389)
T5 sequence: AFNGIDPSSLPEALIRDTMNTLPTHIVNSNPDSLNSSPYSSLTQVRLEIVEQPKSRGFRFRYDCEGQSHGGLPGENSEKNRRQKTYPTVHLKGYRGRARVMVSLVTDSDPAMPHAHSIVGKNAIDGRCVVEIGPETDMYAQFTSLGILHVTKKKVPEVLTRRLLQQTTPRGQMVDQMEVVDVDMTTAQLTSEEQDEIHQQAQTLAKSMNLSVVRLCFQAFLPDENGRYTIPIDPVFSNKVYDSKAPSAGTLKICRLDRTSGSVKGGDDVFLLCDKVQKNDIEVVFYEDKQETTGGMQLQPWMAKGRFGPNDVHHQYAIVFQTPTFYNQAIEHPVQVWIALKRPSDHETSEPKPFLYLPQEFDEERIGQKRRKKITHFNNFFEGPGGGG

Sequence	binding signal [1] [z-score]	binding signal [2] [z-score]	binding signal [3] [z-score]	binding signal [4] [z-score]	binding signal [5] [z-score]
CCGATTAACATCAGGGACACCCCTGATGTTAATCGGGTCTTGATTCGCTTGACGCTGCTG	6.11	4.44	3.39	7.09	6.84
CCGATTAACATCAGGGATTTCCATGATGTTAATCGGGTCTTGATTCGCTTGACGCTGCTG	4.13	3.8	1.29	7.94	5.39
CCGATTAACATCAGGAACCCCCATGATGTTAATCGGGTCTTGATTCGCTTGACGCTGCTG	7.5	5	2.67	9.25	5.35
CCGATTAACATCAGAACATTCCCTGATGTTAATCGGGTCTTGATTCGCTTGACGCTGCTG	2.94	4.14	2.6	1.97	5
CCGATTAACATCACTGTTTTCCCTGATGTTAATCGGGTCTTGATTCGCTTGACGCTGCTG	2.63	4.15	4.9	1.62	3.31
CCGATTAACATCAAATTCCCGTATGATGTTAATCGGGTCTTGATTCGCTTGACGCTGCTG	2.44	4.38	2.65	3.19	3.72
CCGATTAACATCACATGTTCCCCTGATGTTAATCGGGTCTTGATTCGCTTGACGCTGCTG	4.94	5.26	6.79	3.04	4.62
CCGATTAACATCACATTTTCCCATGATGTTAATCGGGTCTTGATTCGCTTGACGCTGCTG	2.42	3.68	3.98	1.33	2.13
CCGATTAACATCAGGGGTATAACTGATGTTAATCGGGTCTTGATTCGCTTGACGCTGCTG	1.94	1.77	3.43	1.06	2.25
CCGATTAACATCAATGCACCCCCTGATGTTAATCGGGTCTTGATTCGCTTGACGCTGCTG	4.19	2.93	3.47	3.29	3.4
CCGATTAACATCAGGGGGACAAATGATGTTAATCGGGTCTTGATTCGCTTGACGCTGCTG	4.37	4.84	7.51	2.64	4.19
CCGATTAACATCAGGGAAAGAACTGATGTTAATCGGGTCTTGATTCGCTTGACGCTGCTG	1.89	3.99	2.55	6.83	4.9
CCGATTAACATCAGGAGACTCCCTGATGTTAATCGGGTCTTGATTCGCTTGACGCTGCTG	2.16	2.35	1.37	1.79	5.19
CCGATTAACATCAATATAGTCCCTGATGTTAATCGGGTCTTGATTCGCTTGACGCTGCTG	5.51	4.77	1.15	1.16	3.69
CCGATTAACATCAGGCGTCCCCCTGATGTTAATCGGGTCTTGATTCGCTTGACGCTGCTG	5.61	5.07	4.12	3.92	4.77
CCGATTAACATCAGGGAAAATGATGATGTTAATCGGGTCTTGATTCGCTTGACGCTGCTG	2.8	4.26	3.42	1.15	3.05
CCGATTAACATCACGGATTTCCCTGATGTTAATCGGGTCTTGATTCGCTTGACGCTGCTG	3.73	5.2	3.28	5.3	5.69
CCGATTAACATCAGGAATACCCATGATGTTAATCGGGTCTTGATTCGCTTGACGCTGCTG	4.37	4.62	1.39	4.16	4.54
CCGATTAACATCAGGGGACGCACTGATGTTAATCGGGTCTTGATTCGCTTGACGCTGCTG	4.45	4.2	2.19	5.79	4.68
CCGATTAACATCAAGTACCCCCATGATGTTAATCGGGTCTTGATTCGCTTGACGCTGCTG	4.72	2.7	4.36	2.25	2.6
CCGATTAACATCACGGGAATCCCTGATGTTAATCGGGTCTTGATTCGCTTGACGCTGCTG	6.64	5.96	3.81	10.1	7.15
CCGATTAACATCAAGAGTTTCCCTGATGTTAATCGGGTCTTGATTCGCTTGACGCTGCTG	4.29	5.34	3.98	2.43	5.12
CCGATTAACATCAGGGGGTTAACTGATGTTAATCGGGTCTTGATTCGCTTGACGCTGCTG	5.36	3.73	2.64	8.09	5.06
CCGATTAACATCACATATACCCCTGATGTTAATCGGGTCTTGATTCGCTTGACGCTGCTG	3.26	1.78	4.3	1.34	2.28
CCGATTAACATCAAACCCCCCCCTGATGTTAATCGGGTCTTGATTCGCTTGACGCTGCTG	7.29	5.16	4.79	6.75	5.35
CCGATTAACATCAGGGGTATACCTGATGTTAATCGGGTCTTGATTCGCTTGACGCTGCTG	4.25	2.43	3.98	4.15	4.94
CCGATTAACATCACCCCTCCCCATGATGTTAATCGGGTCTTGATTCGCTTGACGCTGCTG	3.7	2.55	3.58	3.67	2.92
